Inconclusive results are not listed. Calls of active or inactive are those of the source. The call rests on the fitted dose curve; in most records, active means well fitted inhibition curve with a large enough effect; inconclusive means small, poorly fitted or top-dose-only effect; inactive means flat fitted curve, though single readings scatter.
Assay: Identification of antibody-drug conjugate (ADC) payloads which are substrates of ATP-binding cassette drug efflux transporters: ABCB1-HEK293-pcDNA cell line
Conditions: HEK293 empty-vector (pcDNA) control viability, CellTiter-Glo, 48 h
Excerpt: Antibody-drug conjugates (ADCs) feature an antibody recognizing a specific protein joined to a potent toxic payload. Numerous antibody-drug conjugates have received FDA approval; however, clinical resistance arises. Resistance mechanisms include decreased expression or mutation of the antibody target, impaired payload release, or increased expression of ATP-binding cassette (ABC) efflux transporters associated with multidrug resistance. We therefore sought to characterize the interaction of ABC multidrug transporters with ADC payloads. We performed a high-throughput screen with 27 common ADC payloads using cells lines expressing ABC transporters P-glycoprotein (P-gp, encoded by ABCB1) or ABCG2 (encoded by ABCG2). Confirmatory assays were also performed using cells transfected to express P-gp, ABCG2, or MRP1 (encoded by ABCC1). Several commonly used ADC payloads were substrates of P-gp, including calicheamicin gamma1, monomethyl auristatin E, DM1, and DM4. All the pyrrolobenzodiazepines tested - SJG136, SGD-1882, SG2057, and SG3199 - were substrates of P-gp, ABCG2, and MRP1. […] These findings highlight the risk of transporter-mediated resistance with certain ADC payloads and underscore the importance of selecting payloads that evade ABC transporter recognition in future ADC development.
HEK-293 cells were transfected with empty vector (pcDNA) or vector containing the human ABCB1 (MDR-19), ABCG2 (R-5), or ABCC1 gene (MRP1) and were maintained in EMEM with 2 mg/mL G418 added to maintain transporter expression. The HeLa derivative KB-3-1 and the P-gp overexpressing KB-8-5-11 subline were maintained in DMEM; KB-8-5-11 additionally received 100 ng/mL colchicine. H460 parental cells were obtained from the Division of Cancer Treatment and Diagnosis Tumor Repository, National Cancer Institute at Frederick, MD and were cultured in RPMI. The ABCG2 expressing subline H460 MX20 was generated by selecting H460 cells in 20 nM mitoxantrone. Media in all cases was supplemented with 10% FBS and 1% penicillin-streptomycin. We explored 27 common ADC payloads, in two orthogonal, paired cell line sets-a drug selected and transfected set for each transporter--to identify substrates of the ABC transporters P-gp and ABCG2. Compounds were sourced from Levena Biopharma (San Diego, CA), Selleck Chem (Houston, TX), ChemieTek (Indianapolis, IN), or Microsource Discovery Systems (Gaylordsville, CT). Screening was performed as previously described. Briefly, cells were plated at a density of 500 cells/well in 1536 well plates with compounds added using a 1536-head pin tool (Kalypsys, San Diego CA). Cells were incubated with cytotoxic drugs and processed with CellTiter Glo reagent (Promega, Madison, WI) to determine viability after 48 hours. […]
With `CC[C@@]1(O)C(=O)OCc2c1cc1n(c2=O)Cc2cc3ccccc3nc2-1` the Potency was 11.8 nM (active).
In the case of `COc1cc2cc(C(=O)N3C[C@@H](CCl)c4c3cc(O)c3ccccc43)[nH]c2c(OC)c1OC`, the Potency is reported as 1.5 nM (active).
In the case of `CC[C@H](C)[C@H](NC(=O)[C@H]1CCCCN1C)C(=O)N(C)[C@H](C[C@@H](OC(C)=O)c1nc(C(=O)N[C@@H](Cc2ccccc2)C[C@H](C)C(=O)O)cs1)C(C)C`, the Potency is reported as 1.3 nM (active).
In the case of `COc1cccc2c1C(=O)c1c(O)c3c(c(O)c1C2=O)C[C@@](O)(C(=O)CO)CC3OC1CC(N2CCOC(OC)C2)C(O)C(C)O1` (some centres undefined), the Potency is reported as 1.7 nM (active).

— PubChem BioAssay AID2061306 (National Center for Advancing Translational Sciences (NCATS), 2025)
